Laboratory results: the supplement of paper PMC8728848
Only a selection was taken, and the strongest signals are over-represented in it overall.

How the values were obtained:
Experiment in all cases: glycan array binding signal (z-score within array); higher = stronger binding
Conditions in all cases: glycan notation: IUPAC condensed, linker removed
[1] = target: Gal(b1-4)GlcNAc(b1-3)Gal(b1-4)GlcNAc(b1-3)Gal(b1-4)GlcNAc(b1-3)Gal(b1-4)GlcNAc(b1-3)Gal(b1-4)GlcNAc(b1-2)Man(a1-3)[Gal(b1-4)GlcNAc(b1-3)Gal(b1-4)GlcNAc(b1-3)Gal(b1-4)GlcNAc(b1-3)Gal(b1-4)GlcNAc(b1-3)Gal(b1-4)GlcNAc(b1-2)Man(a1-6)]Man(b1-4)GlcNAc(b1-4)GlcNAc
Method in brief: (§1)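 Glycan array data came from 3228 arrays in the Consortium for Functional Glycomics database, and only arrays with an available protein sequence were kept. Glycan names were put into IUPAC-condensed notation, and columns mapping to the same glycan were averaged. The binding signal is a within-array Z-score, averaged across arrays of one protein sequence run at different concentrations or buffers and across linkers. A negative Z-score can be read as non-binding.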

[2] = target: Gal(b1-4)GlcNAc(b1-3)Gal(b1-4)GlcNAc(b1-3)Gal(b1-4)GlcNAc(b1-3)Gal(b1-4)GlcNAc(b1-3)Gal(b1-4)GlcNAc(b1-2)Man(a1-3)[Gal(b1-4)GlcNAc(b1-3)Gal(b1-4)GlcNAc(b1-3)Gal(b1-4)GlcNAc(b1-3)Gal(b1-4)GlcNAc(b1-3)Gal(b1-4)GlcNAc(b1-2)Man(a1-6)]Man(b1-4)GlcNAc(b1-4)[Fuc(a1-6)]GlcNAc
Method in brief: as §1

[3] = target: Gal(b1-4)GlcNAc(b1-3)Gal(b1-4)GlcNAc(b1-3)[Gal(b1-4)GlcNAc(b1-3)Gal(b1-4)GlcNAc(b1-6)]GalNAc
Method in brief: as §1

Gal3S(b1-3)GlcNAc = target: Gal3S(b1-3)GlcNAc
Method in brief: as §1

Gal3S6S(b1-4)GlcNAc6S = target: Gal3S6S(b1-4)GlcNAc6S
Method in brief: as §1

Gal6P(b1-4)GlcNAc = target: Gal6P(b1-4)GlcNAc
Method in brief: as §1

[4] = target: GalNAc(b1-3)Gal(a1-6)Gal(b1-4)Glc
Method in brief: as §1

[5] = target: GalNAc(b1-4)GlcNAc(b1-2)Man
Method in brief: as §1

[6] = target: GalNAc3S(b1-4)[Fuc(a1-3)]GlcNAc
Method in brief: as §1

GlcA(b1-3)GlcNAc = target: GlcA(b1-3)GlcNAc
Method in brief: as §1

[7] = target: GlcNAc(b1-2)Man(a1-3)[GlcNAc(b1-2)Man(a1-6)]Man(b1-4)GlcNAc(b1-4)GlcNAc
Method in brief: as §1

[8] = target: GlcNAc(b1-2)[GlcNAc(b1-4)]Man(a1-3)[GlcNAc(b1-4)][GlcNAc(b1-2)[GlcNAc(b1-6)]Man(a1-6)]Man(b1-4)GlcNAc(b1-4)[Fuc(a1-6)]GlcNAc
Method in brief: as §1

[9] = target: GlcNAc(b1-3)Gal(b1-3)GalNAc
Method in brief: as §1

GlcNAc(b1-3)Gal(b1-4)Glc = target: GlcNAc(b1-3)Gal(b1-4)Glc
Method in brief: as §1

[10] = target: GlcNAc(b1-3)Gal(b1-4)GlcNAc
Method in brief: as §1

[11] = target: GlcNAc(b1-3)Gal(b1-4)GlcNAc(b1-3)Gal(b1-4)GlcNAc(b1-3)Gal(b1-4)GlcNAc(b1-2)Man(a1-3)[GlcNAc(b1-3)Gal(b1-4)GlcNAc(b1-3)Gal(b1-4)GlcNAc(b1-3)Gal(b1-4)GlcNAc(b1-2)Man(a1-6)]Man(b1-4)GlcNAc(b1-4)[Fuc(a1-6)]GlcNAc
Method in brief: as §1

[12] = target: GlcNAc(b1-3)Gal(b1-4)GlcNAc(b1-6)[GlcNAc(b1-3)Gal(b1-3)]GalNAc
Method in brief: as §1

[13] = target: Man(a1-2)Man(a1-3)[Man(a1-6)]Man(a1-6)[Man(a1-2)Man(a1-3)]Man(b1-4)GlcNAc(b1-4)GlcNAc
Method in brief: as §1

Man(b1-4)GlcNAc = target: Man(b1-4)GlcNAc
Method in brief: as §1

[14] = target: Neu5Ac(a2-3)Gal(b1-3)GalNAc6S
Method in brief: as §1

[15] = target: Neu5Ac(a2-3)Gal(b1-3)GlcNAc6S
Method in brief: as §1

[16] = target: Neu5Ac(a2-3)Gal(b1-3)[Fuc(a1-4)]GlcNAc(b1-3)Gal(b1-4)[Fuc(a1-3)]GlcNAc
Method in brief: as §1

[17] = target: Neu5Ac(a2-3)Gal(b1-4)GlcNAc(b1-2)[Neu5Ac(a2-3)Gal(b1-4)GlcNAc(b1-4)]Man(a1-3)[GlcNAc(b1-4)][Neu5Ac(a2-3)Gal(b1-4)GlcNAc(b1-2)[Neu5Ac(a2-3)Gal(b1-4)GlcNAc(b1-6)]Man(a1-6)]Man(b1-4)GlcNAc(b1-4)GlcNAc
Method in brief: as §1

[18] = target: Neu5Ac(a2-3)Gal(b1-4)GlcNAc(b1-6)[Gal(b1-3)]GalNAc
Method in brief: as §1

[19] = target: Neu5Ac(a2-3)Gal(b1-4)[Fuc(a1-3)]GlcNAc(b1-3)Gal(b1-4)GlcNAc
Method in brief: as §1

Neu5Ac(a2-3)GalNAc = target: Neu5Ac(a2-3)GalNAc
Method in brief: as §1

[20] = target: Neu5Ac(a2-6)Gal(b1-4)GlcNAc(b1-2)Man(a1-6)Man(b1-4)GlcNAc(b1-4)GlcNAc
Method in brief: as §1

[21] = target: Neu5Ac(a2-6)Gal(b1-4)GlcNAc(b1-3)Gal(b1-4)[Fuc(a1-3)]GlcNAc(b1-3)Gal(b1-4)[Fuc(a1-3)]GlcNAc
Method in brief: as §1

Neu5Ac(a2-8)Neu5Ac = target: Neu5Ac(a2-8)Neu5Ac
Method in brief: as §1

[22] = target: Neu5Gc(a2-3)Gal(b1-3)GlcNAc
Method in brief: as §1

B1: Mermaid1 (Stilbonema majum) (protein)
chain: MGSSHHHHHHSSGLVPRGSHMAASGWLRSPQGTVVKLYRRSLSWSKADEFCKDVDGRLVVDRTADMHLFLIKNVLKEKKSRVWVGLRRTAPHSRTWIWSDGTRQNEDDLDANLWLRDEPNDAAGEEECALFMYSPWEKAWGLNDYLCRGGCRSYQFICEKWIR
glycan array binding signal (z-score) [1]: 0.715
glycan array binding signal (z-score) [2]: -0.28
glycan array binding signal (z-score) [3]: -0.17
glycan array binding signal (z-score) (Gal3S(b1-3)GlcNAc): 0.37
glycan array binding signal (z-score) (Gal3S6S(b1-4)GlcNAc6S): -0.524
glycan array binding signal (z-score) (Gal6P(b1-4)GlcNAc): -0.911
glycan array binding signal (z-score) [4]: -0.59
glycan array binding signal (z-score) [5]: 3.48
glycan array binding signal (z-score) [6]: 0.714
glycan array binding signal (z-score) (GlcA(b1-3)GlcNAc): -0.379
glycan array binding signal (z-score) [7]: -0.645
glycan array binding signal (z-score) [8]: -0.663
glycan array binding signal (z-score) [9]: -0.864
glycan array binding signal (z-score) (GlcNAc(b1-3)Gal(b1-4)Glc): 0.313
glycan array binding signal (z-score) [10]: -0.029
glycan array binding signal (z-score) [11]: 0.762
glycan array binding signal (z-score) [12]: -0.841
glycan array binding signal (z-score) [13]: -0.285
glycan array binding signal (z-score) (Man(b1-4)GlcNAc): 8.49
glycan array binding signal (z-score) [14]: 0.152
glycan array binding signal (z-score) [15]: 0.494
glycan array binding signal (z-score) [16]: 2.98
glycan array binding signal (z-score) [17]: -0.428
glycan array binding signal (z-score) [18]: 5.42
glycan array binding signal (z-score) [19]: -0.359
glycan array binding signal (z-score) (Neu5Ac(a2-3)GalNAc): -0.535
glycan array binding signal (z-score) [20]: -0.437
glycan array binding signal (z-score) [21]: -0.822
glycan array binding signal (z-score) (Neu5Ac(a2-8)Neu5Ac): -0.351
glycan array binding signal (z-score) [22]: -0.396
